From PubChem BioAssay AID1030 (National Center for Advancing Translational Sciences (NCATS), 2008)
About 16,000 (7.3%) of roughly 220,000 compounds were called active. Inconclusive results (about 25%) are left out. The sample holds actives, similar compounds and a random draw of the others, so the mix is not that of the screen. Calls follow the shape of the dose curve; as a rule, active = well fitted inhibition curve with a large enough effect (not every such curve was filed as active); inconclusive = small, poorly fitted or top-dose-only effect, or another doubt; inactive = no such curve, though single readings can be large or run the other way.

Target: Aldehyde dehydrogenase 1A1 (Homo sapiens) (UniProt P00352)
Assay: qHTS Assay for Inhibitors of Aldehyde Dehydrogenase 1 (ALDH1A1);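 as to activity, negative = inhibition: plate controls were no enzyme wells and a reference inhibitor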
Details: Purified ALDH1A1, NADH fluorescence, propionaldehyde substrate; series mostly up to 75.3 µM
Potency is read from the fitted curve at half-maximal effect.

Sequence of Aldehyde dehydrogenase 1A1 (Homo sapiens) (P00352 whole entry, looked up): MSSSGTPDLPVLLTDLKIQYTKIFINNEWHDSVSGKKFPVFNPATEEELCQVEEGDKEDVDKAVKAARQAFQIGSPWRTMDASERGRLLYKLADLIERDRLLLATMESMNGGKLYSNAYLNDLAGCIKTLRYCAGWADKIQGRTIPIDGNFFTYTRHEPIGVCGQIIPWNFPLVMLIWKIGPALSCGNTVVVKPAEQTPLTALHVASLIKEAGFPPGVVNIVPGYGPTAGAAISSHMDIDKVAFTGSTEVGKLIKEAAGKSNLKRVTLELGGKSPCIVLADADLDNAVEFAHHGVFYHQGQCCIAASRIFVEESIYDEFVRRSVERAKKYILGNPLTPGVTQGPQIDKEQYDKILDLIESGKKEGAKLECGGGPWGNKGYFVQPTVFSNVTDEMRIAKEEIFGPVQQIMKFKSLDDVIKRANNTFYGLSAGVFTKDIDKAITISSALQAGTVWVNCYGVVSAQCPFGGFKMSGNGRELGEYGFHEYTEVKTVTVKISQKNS

Potency, active:
OCC1(CCc2ccccc2)CCN(Cc2ccc3nsnc3c2)CC1 8.91 µM
COC(=O)CN1C(=O)N/C(=C/c2ccc(OC)c(C)c2OC)C1=O 6.31 µM
Cc1ccccc1OCc1nnc(SCC(=O)N2c3ccccc3Sc3ccc(Cl)cc32)o1 10 µM
O=C(c1ccco1)N1CCN(C(=O)C2c3ccccc3Oc3ccccc32)CC1 8.91 µM
COc1ccc(C(=O)NC(=S)NNC(=O)CCc2ccccc2)cc1 25.1 µM
O=C(CSCc1ccc(Cl)cc1)N1CCCCC1 11.2 µM
Cc1ccc(-n2c(C)cc(/C=C(\C#N)C(=O)NCC3CCCO3)c2C)cc1 (stereo not given) 3.16 µM
CCOC(=O)N1CC=C2C(C#N)=C(N)C(C#N)(C#N)[C@H](c3cccs3)[C@H]2C1 20 µM
O=C(NCCCn1ccnc1)C(=O)c1cn(CC(=O)N2CCCCCC2)c2ccccc12 14.1 µM
CSc1nc(C)cc(SC(C(C)=O)C(=O)Nc2ccccc2)n1 (stereo not given) 15.8 µM
COc1cc(C(=S)NCc2ccccc2)cc(Br)c1O 1.78 µM
CC(C)(C)c1cc(CN2CCN(CCC#N)CC2)cc(C(C)(C)C)c1O 7.08 µM
Cc1cc(C)cc(OCC(=O)O/N=C(\N)Cc2ccc([N+](=O)[O-])cc2)c1 10 µM
COc1ccccc1Oc1nc(-c2cccnc2)nc2ccccc12 20 µM
Cc1cc(C)c(NC(=S)N2CCCC2C(=O)O)c(C)c1 (stereo not given) 22.4 µM
COc1cc(C(=O)NC(=S)NCc2ccco2)cc(OC)c1OC 5.01 µM
COc1ccc(N2C(=O)CC(Nc3ccc(F)cc3)C2=O)c([N+](=O)[O-])c1 (stereo not given) 17.8 µM
Cc1nnc(SCCCn2c(N3CCCCC3)nc3c2c(=O)[nH]c(=O)n3C)s1 14.1 µM
Cc1ccnc(NC(=O)CCC(=O)N(CC(=O)NCCc2ccccc2)Cc2cccs2)c1 14.1 µM
Oc1c(C=Nc2cccc3nsnc23)ccc2ccccc12 2.82 µM

Potency, inactive:
Cc1cccc(COc2ccccc2/C=N/Nc2ccc([N+](=O)[O-])cc2)c1
Cc1[nH]c2ccccc2c1C(=O)COC(=O)C(C)C
O=C(O)c1n[nH]nc1-c1ccccc1
CCOc1ccc(C(=O)Nc2cc(OC)ccc2OC)cc1
Cc1cccc(N2C(=O)C3C(c4ccccc4)OC4(C(=O)c5ccccc5C4=O)C3C2=O)c1 (stereo not given)
C=CCNC(=O)CSc1nc2sc(C)c(C)c2c(=O)[nH]1
CCCCC/C=C\C/C=C\CCCCCCCCCC(=O)O
Cc1csc(NC(=S)Nc2cccc(Cl)c2)n1
Cn1cc(CN2CCC(C(O)CCc3ccccc3)CC2)c(-c2ccccc2F)n1 (stereo not given)
Cc1cccc(N2C(=O)CC(SC(N)=Nc3ccccc3)C2=O)c1 (stereo not given)
CCCS(=O)(=O)N1CCC(CCOc2ccccc2)(C(=O)OCC)CC1
CCNc1nc(-c2cc3ccccc3o2)cs1
COc1ccc(-n2c(O)c(C=NCC(c3ccco3)N3CCCC3)c3ccccc3c2=O)cc1OC (stereo not given)
O=S(=O)(NCC1CCCO1)c1ccc2ccccc2c1 (stereo not given)
COc1ccc(-c2csc(NC(=O)CCCc3cccs3)n2)cc1
Fc1ccc(CNCc2ccc(Br)cc2)cc1
O=C(c1ccco1)N1CCN(C(=O)C2CC(c3ccc(Cl)c(Cl)c3)=NO2)CC1 (stereo not given)
COc1ccc2c(c1)C(c1cccs1)=NNC(c1cccnc1)=N2
Nc1nnc(SCC(=O)NC2CCCc3ccccc32)s1 (stereo not given)
O=C(c1ccc(Cl)c([N+](=O)[O-])c1)N1CCN(c2ccccc2)CC1
COc1ccccc1NC(=O)C1=C(C)NC2=C(C(=O)CCC2)C1c1ccc(C)o1 (stereo not given)
COc1ccccc1OCCNC(=O)c1cc([N+](=O)[O-])cc([N+](=O)[O-])c1
CC(C)NC(=O)NC(=O)CSc1nnc(-c2ccccc2F)n1N
O=C(CSc1nnc(-c2ccc([N+](=O)[O-])cc2)o1)Nc1ccccn1
CCCn1nc(C(=O)N2CCCc3ccccc32)c2ccccc2c1=O
O=C(COC(=O)c1cnccn1)Nc1cccc2ccccc12
CCOc1ccc(C(=O)NC2CCN(CC(=O)NCc3cccs3)CC2)cc1
COC(=O)c1ccccc1NC(=S)NC(=O)c1ccccc1F
CCC(C)(C)NC(=O)C(c1cccc(OC)c1OC)N(CC(C)C)C(=O)CCC(=O)Nc1cc(C)on1 (stereo not given)
COC(OC)c1ccnc(SCc2ccccc2Cl)n1
c1ccc2cc(OCCN3CCCC3)ccc2c1
CCOC(=O)c1ccc(NC(=S)Nc2cc(C)cc(C)n2)cc1
CC(O)CNCCOc1cccc(Oc2ccccc2)c1 (stereo not given)
CC(=O)c1ccc(-c2nnc(CCC(=O)N(C)Cc3cnc4ccccn34)o2)s1
O=C(NCCCN1CCOCC1)c1ccccc1NS(=O)(=O)c1ccc(Br)cc1
Cn1c(-c2ccccc2)c[n+]2c1CCCCC2
COC(=O)C1=C(C)NC(=O)/C1=C/c1ccc(CNS(=O)(=O)c2ccc(C)cc2)o1
Nc1c(Cl)cc(S(N)(=O)=O)cc1S(N)(=O)=O
CCn1cc(-c2cc(C(=O)O)on2)c(C)n1
COC(=O)c1cc(NC(=O)CN2CCN(C(C)=O)CC2)cc(C(=O)OC)c1
CN1CCC(OC(=O)COc2ccc(Cl)cc2Cl)CC1
COc1ccc(NS(=O)(=O)c2ccc(NC(C)=O)cc2)cc1OC
CN(C)c1ccc(/C=C/C(=O)c2ccc(C(C)(C)C)cc2)cc1[N+](=O)[O-]
CCOC(=O)/C(C#N)=C/c1ccc(N2CCN(Cc3ccccc3)CC2)cc1
CCOC(=O)C1CCc2nc3ccccc3c(=O)n21 (stereo not given)
COc1ccccc1N1CCN(C(=O)C(=O)N/N=C/c2ccccc2F)CC1
Cc1ccc(NC(=S)N2CCCC(c3ccccc3)=N2)cc1
Cc1nn(CCOc2ccc(Br)cc2)c(C)c1[N+](=O)[O-]
Cn1cc(CCC(=O)NCc2ccc3c(c2)OCO3)c2ccccc21
NC(=O)Nc1ccccc1C(=O)NCCc1ccccc1
Cc1ccc(CN2CCN(Cc3cn(C)nc3-c3ccccc3)CC2CCO)o1 (stereo not given)
Cc1ccc(C2=NN(C(=O)COc3ncnc4ccccc34)C(c3ccco3)C2)cc1 (stereo not given)
Cc1ccc(NC(=O)C(=O)NCc2ccc(/C=N/NC(=O)c3c(C)nc4cc(C)ccn34)o2)cc1
CCOC(=O)C1=C(C)NC(C)=C(C(=O)OCC)C1c1ccccn1
CN(C)S(=O)(=O)c1cccc(C(=O)Nc2cccnc2)c1
Cc1ccc(C(=O)Cn2cc([N+](=O)[O-])nc2C)cc1
O=C(Nc1ccc2cn[nH]c2c1)c1ccc(S(=O)(=O)N2CCOCC2)cc1
COc1ccccc1-c1nnc(NC(=O)c2cccc(N3C(=O)CCC3=O)c2)o1
CS(=O)(=O)N(CC(=O)N1CCCC1)Cc1ccccc1
Cc1cc(Cl)ccc1OCCCC(=O)NCc1ccccn1
OCCC1CN(Cc2ccc(Oc3ncccn3)cc2)CCN1CCc1ccccc1 (stereo not given)
COc1ccc(OC)c(C(c2nnnn2C(C)(C)C)N2CCc3ccccc3C2)c1 (stereo not given)
O=C(NNC1=C(C(=O)C(F)(F)F)CCC1)c1ccncc1
O=C(CN1CCCCC1)Nc1ccccc1Cl
Cc1cc(C)cc(NC(=O)CSc2ccccc2)c1
Cc1cc(F)ccc1S(=O)(=O)Nc1ncnc2scc(-c3ccc(F)cc3)c12
C=CCC(C)(O)c1ccco1 (stereo not given)
CCOC(=O)c1cc(-c2ccc(F)cc2)n(CC(=O)NCc2ccccn2)c1C
Cc1ccc(/C=N/NC(=O)Cn2ccc(C(F)(F)F)n2)o1
CCNC(=S)Nc1ccc(OC(F)(F)F)cc1
COC(=O)N/N=C/c1ccc(/C=N/NC(=O)OC)cc1
COc1ccc(OCC(=O)NNC(=O)c2cccc(C)c2)cc1
O=C(Nc1ccc(F)cc1)C1CCN(C(=O)c2ccc([N+](=O)[O-])cc2)CC1
CCOC(=O)COc1cc(O)c2c(=O)cc(-c3ccccc3)oc2c1
COc1ccccc1C(=O)Nn1c(-c2cccs2)nc2ccccc2c1=O
Cc1cccc(-n2c(=O)c3c(C)c(C)sc3n(CC(N)=O)c2=O)c1
CCOC(=O)c1csc(NC(=O)Nc2cccc(OC)c2)n1
CCCCCCCCCCCCN1C(=O)CSC1c1cccnc1 (stereo not given)
CCNC(=O)COC(=O)/C=C/c1c(C)nn(Cc2cccc(OC)c2)c1Cl
CCCN(Cc1cc2cccc(C)c2[nH]c1=O)S(C)(=O)=O
CCOC(=O)N1CCN(C(=S)Nc2ccc(C)cc2C)CC1
Cc1cc(C(C)(C)C)cc(C)c1N
CCNC(=S)NNC(=O)C1CCN(Cc2ccccc2)CC1
c1ccc(-c2ccccc2OCCN2CCCCC2)cc1
Cc1ccc(C2NC(C(=O)O)CS2)cc1 (stereo not given)
CCN(C(=O)COC(=O)c1cc(S(=O)(=O)N2CCc3ccccc32)ccc1OC)C1CCS(=O)(=O)C1 (stereo not given)
O=C1CSC(c2cccc(F)c2)N1c1ccc(O)cc1 (stereo not given)
COc1ccc(CN2CCC(c3nc4ccc(Cl)cc4[nH]3)CC2)cc1
CC(C)(C)CN1CCNC(=O)C1CC(=O)NC1Cc2ccccc2C1 (stereo not given)

activity, negative = inhibition, inactive:
C#CCCOC(=O)N1C2=NC(C(=O)OC)=C(C(=O)OC)[C@@H]3N(C)c4ccc(OC)cc4[C@]23C[C@H]1C(=O)OC 4.88% [at 13.5 µM]
